MITF TRPM1 HTS: activators of MITF-driven TRPM1 promoter reporter, primary screen, cell-based, SK-MEL-5, luciferase, single point; SK-MEL-5 TRPM1-promoter luciferase, 24 h; % of positive control, neutral wells = 0; activation, % at 12.5 µM; hit rate 0.75% among 300,000; AID 588334, 2011;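 active = mean activation of at least 80% with every replicate also reaching 80%; inconclusive = mean reaches 80% but some replicate falls short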
TRPM1 prom inh: inhibitors of MITF-dependent TRPM1 promoter reporter, primary screen, cell-based, SK-MEL-5, single point, luciferase. SK-MEL-5 TRPM1 promoter luciferase, 24 h. inhibition, % at 12.5 µM. hit rate 0.83% among 330,000. AID 488899, 2010;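 active = mean inhibition across replicates of 60% or more, whatever share of single replicates reaches that level; inconclusive = some that reach 60%, reason not given; inactive = mean inhibition across replicates below 60%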
EBV LMP1 NFkB: EBV LMP1-driven NF-kappaB luciferase reporter inhibitors, primary screen, cell-based, luminescence, single point. AID 504558, 2011. LMP1-induced NF-kappaB luciferase reporter cells. inhibition, % at 12.5 µM. hit rate 0.69% among 350,000; in the data active = inhibition above about 41%; inconclusive = no clear call, values can overlap the other calls
C2C12 statin: suppressors of statin myotoxicity in C2C12 myotubes, primary screen, cell-based, single point, plate reader | rescue of ATP level, % at 7.49 µM | C2C12 myotubes + simvastatin, ATP luminescence, 48 h; scaled: DMSO 0, geranylgeraniol control 100 | hit rate 0.78% among 330,000;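 active = mean ATP rescue above about 67%, or every replicate alone reaching that limit, limit read from the data, passing the limit was not always enough; inconclusive = no clear call, values can overlap the other calls; inactive = mean under the limit and some replicate under it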;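 also: myotubes were challenged with 10 µM simvastatin during compound exposure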
esBAF inh: Bmi1 luciferase reporter increase in mESCs, primary screen, esBAF inhibitor project, mouse ES cells, Bmi1 luciferase knock-in, single point; reporter increase, % at 12.5 µM; hit rate 2% among 350,000; 24 h; 100% = twice the neutral-well signal; in the data active = activation above about 40%; inconclusive = no clear call, values can overlap the other calls;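 also: a rise in the Bmi1 reporter signal indicates esBAF inhibition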
Wnt act: Wnt/beta-catenin pathway activators, primary screen, cell-based, plate reader, single point | hit rate 1.2% among 300,000 | activation, % at 9.35 µM | Wnt/beta-catenin reporter cell assay, activator; in the data active = activation above about 30%, passing the limit was not always enough; inconclusive = no clear call, values can overlap the other calls
Of the large screens only hits and unclear results are named; the others gave an inactive call. Only some compounds are listed: those with a hit (about 4% of all), similar ones and a draw of the others.

O=C1Nc2ccccc2C1(O)c1ccccc1 (stereo unspecified)	none
c1ccc2sc(Sc3ncnc4sccc34)nc2c1	none (no result: C2C12 statin, esBAF inh)
CNC[C@@H]1Oc2ccc(NC(=O)C3CC3)cc2C(=O)N([C@@H](C)CO)C[C@@H]1C	none (no result: MITF TRPM1 HTS, TRPM1 prom inh, EBV LMP1 NFkB, Wnt act)
COc1ccc(/C=N/NC(=O)c2cccc(Br)c2)cc1CSc1ccccn1	none (no result: C2C12 statin, esBAF inh, Wnt act)
Cc1cc(Sc2nnc(/N=C/N(C)C)s2)c2ccccc2n1	EBV LMP1 NFkB 70 (no result: MITF TRPM1 HTS, C2C12 statin, esBAF inh)
O=C(CN(C(=O)CSc1nnc(COc2ccccc2)o1)c1ccc(F)cc1)NC1CCCC1	none
CCCOc1ccc(/C=N/Nc2ccccc2[N+](=O)[O-])c(O)c1	none (no result: C2C12 statin, esBAF inh)
Cc1ccc(NC(=O)c2cc(-c3ccccc3)nn2-c2ccccc2)cc1	none (no result: C2C12 statin, esBAF inh)
COc1ccc(/C=C/C(=O)C(C(N)=O)=C2SCCS2)cc1	none (no result: C2C12 statin, esBAF inh)
CC1(C)Cc2c(sc3nc(-c4cccs4)n(N)c(=O)c23)CO1	esBAF inh 73 (no result: Wnt act)
CC(C)NC(=O)N(O)C1N(Cc2ccc3c(c2)OCO3)C(=S)SC1(C)C (stereo unspecified)	none (no result: Wnt act)
CCN(CC)c1ccc(/C=N/NC(=O)Nc2ccccc2)cc1	Wnt act 43 (no result: C2C12 statin, esBAF inh)
C[C@H]1CN([C@@H](C)CO)S(=O)(=O)c2ccc(-c3cccnc3)cc2O[C@H]1CN(C)C(=O)CC1CC1	none (no result: MITF TRPM1 HTS, TRPM1 prom inh, EBV LMP1 NFkB, Wnt act)
O=C(Nc1cccc(Cl)c1N1CCOCC1)c1ccc([N+](=O)[O-])o1	C2C12 statin 97
Clc1ccccc1CSc1nc2ccncc2[nH]1	esBAF inh inconclusive, Wnt act 38.9
CCOC(=O)c1ccc(NC(=O)c2cnccn2)cc1	MITF TRPM1 HTS 119
CCCC(CCC(=O)Nc1ccc(C(=O)OCC)cc1)C(=O)O (stereo unspecified)	C2C12 statin 105.5
O=C(Nc1cc(S(=O)(=O)N2CCOCC2)ccc1N1CCOCC1)c1ccc([N+](=O)[O-])s1	TRPM1 prom inh 83
CC(=O)c1ccc(OCc2cc(C(=O)N(C)Cc3cc(C)no3)no2)cc1	esBAF inh 62
O=C(Nc1ccccc1)Nc1cc(OCC(F)(F)F)cc(OCC(F)(F)F)c1	TRPM1 prom inh 85 (no result: C2C12 statin, esBAF inh)
CCOC(=O)c1ccc(NC(=O)N(CC)CC)cc1	Wnt act 49.3
COc1ccc2c(COC(=O)c3n[nH]c4ccccc34)cc(=O)oc2c1	esBAF inh 46 (no result: MITF TRPM1 HTS)
CCN(CC)S(=O)(=O)c1ccc(N2CCN(C)CC2)c(NC(=O)COc2ccc(F)cc2Cl)c1	none (no result: esBAF inh)
Nc1nc(CSc2nnnn2-c2ccccc2)nc(N2CCCc3ccccc32)n1	C2C12 statin 115 (no result: Wnt act)
CN1C(=O)c2cc(NC(=O)c3cc(F)cc(F)c3)ccc2OC[C@@H]2O[C@@H](CC(=O)O)CC[C@H]21	none (no result: MITF TRPM1 HTS, TRPM1 prom inh, EBV LMP1 NFkB, Wnt act)
COc1ccc(/C=C/C2=NC(=C\N(C)C)/C(=O)O2)cc1	C2C12 statin 114, esBAF inh 51
O=C(Nc1sc2c(c1C(=O)NCc1ccco1)CCCC2)c1ccc2c(c1)OCO2	MITF TRPM1 HTS 100, esBAF inh 46
O=C(Nc1ccc(F)c(Cl)c1)c1csc([C@@H]2C[C@H](O)[C@@H](CO)O2)n1	esBAF inh 43 (no result: MITF TRPM1 HTS, TRPM1 prom inh, EBV LMP1 NFkB)
Cc1ccc(/C=N/c2sc3c(c2C#N)CCCCC3)o1	none (no result: Wnt act)
Oc1ccc(-c2csc(Nc3ncccn3)n2)cc1	MITF TRPM1 HTS 94.6
CC(C)CNC(=O)c1ccc2c(c1)C(=O)N(C1CCCCC1)C2=O	none
CCSc1cc(C)nc2c(-c3ccccc3)cnn12	none (no result: C2C12 statin, esBAF inh)
Cc1cc(=O)oc2cc(OCCc3ccccc3)ccc12	esBAF inh 67
Cn1c(N)c(C(=O)COC(=O)c2ccccc2C(=O)c2ccc(Cl)c([N+](=O)[O-])c2)c(=O)n(C)c1=O	TRPM1 prom inh 92 (no result: Wnt act)
O=C(Cn1cnc2sc(-c3ccccc3)cc2c1=O)N1CCOCC1	none
O=C(NCc1ccccn1)c1ccc(Cl)s1	none
Cc1nn2cc(-c3ccc(Cl)cc3)cnc2c1Cl	MITF TRPM1 HTS 126, esBAF inh 72, Wnt act 32

Bioassay records: PubChem, Broad Institute
